Screening data as filed in PubChem BioAssay.
Pyk2 oligo antag: antagonists of human Pyk2 oligomerization. actives 0.83% (n = 99,000). Q293 cells, Pyk2 FERM NanoBiT luminescence; stronger effect = lower value. z-score (the deposit names both 25 µM and 10 µM);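 active means Z-score of -3 or lower, scaled per plate to the spread of control and sample wells; inactive means z-score above -3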;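 further: negative z-score means lost luminescence so less FERM oligomerization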
Target sequence (Q14289 whole entry, looked up): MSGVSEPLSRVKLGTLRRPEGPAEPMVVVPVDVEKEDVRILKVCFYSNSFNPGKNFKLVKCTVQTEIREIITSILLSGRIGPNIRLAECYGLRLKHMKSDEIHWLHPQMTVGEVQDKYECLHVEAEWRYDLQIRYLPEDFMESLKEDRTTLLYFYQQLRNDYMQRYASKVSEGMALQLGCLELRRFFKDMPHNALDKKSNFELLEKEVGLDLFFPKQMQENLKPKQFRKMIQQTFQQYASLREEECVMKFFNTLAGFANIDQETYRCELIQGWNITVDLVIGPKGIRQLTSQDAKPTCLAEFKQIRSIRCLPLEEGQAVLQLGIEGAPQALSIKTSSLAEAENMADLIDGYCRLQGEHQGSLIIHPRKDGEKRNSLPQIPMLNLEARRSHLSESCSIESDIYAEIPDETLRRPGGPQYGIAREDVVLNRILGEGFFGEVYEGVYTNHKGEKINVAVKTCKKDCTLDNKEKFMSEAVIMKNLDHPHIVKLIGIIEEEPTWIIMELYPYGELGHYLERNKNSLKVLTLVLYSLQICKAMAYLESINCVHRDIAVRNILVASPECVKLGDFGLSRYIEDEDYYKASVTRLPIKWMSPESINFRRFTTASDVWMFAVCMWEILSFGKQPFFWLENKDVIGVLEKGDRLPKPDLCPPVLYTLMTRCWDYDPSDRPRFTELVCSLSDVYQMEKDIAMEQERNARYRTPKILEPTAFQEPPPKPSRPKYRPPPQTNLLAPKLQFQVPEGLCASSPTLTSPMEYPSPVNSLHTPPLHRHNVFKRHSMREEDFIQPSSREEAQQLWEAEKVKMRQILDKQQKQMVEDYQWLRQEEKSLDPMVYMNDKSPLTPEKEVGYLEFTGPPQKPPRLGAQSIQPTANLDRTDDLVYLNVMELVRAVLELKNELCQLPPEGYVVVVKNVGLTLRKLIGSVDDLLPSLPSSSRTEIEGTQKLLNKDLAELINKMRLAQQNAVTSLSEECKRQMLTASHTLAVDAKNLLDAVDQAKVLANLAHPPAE
Cav32 inh: inhibitors of human Cav3.2 T-type calcium channel; O95180; Cav3.2-expressing cells, Fluo-4 calcium fluorescence FDSS; stronger effect = lower value; B-score at 10 µM; actives 4% (n = 100,000); AID 449739;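 active means single-dose well whose peak fluorescence ratio is a statistical outlier from its plate by either plate-standardised score or position-corrected B-score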
PostGolgi ctrl: growth of the yeast control strain, post-Golgi counter-screen; actives 5% (n = 98,000); inhibition, % at 10 µM; efflux-deficient yeast background strain, growth absorbance A615, 16 h
PostGolgi yeast: growth inhibition of a yeast mutant, post-Golgi transport screen; inhibition, % at 10 µM; post-Golgi transport phenotypic cell assay; actives 0.9% (n = 98,000);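 further: yeast cells grown in 1536-well plates; yeast grown about 18 h at 30C before absorbance read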
Large screens that a line does not name were inactive. Shown are actives, neighbours in structure and some others; about 8% of the full set was active somewhere. Unless noted, no stated cut-off is given here; in the data, active means inhibition above about 30%; inactive means the rest.

C=CCn1c(COc2ccccc2)nnc1SCC(=O)Nc1ccc2c(c1)OCCO2	none
CCN(CC)C(=O)C1CCN(Cc2ccc(Br)cc2)CC1	PostGolgi yeast 60.9
Cn1c(NC(=O)c2ccccc2NC(=O)C(C)(C)C)nc2ccccc21	none (no result: Pyk2 oligo antag, Cav32 inh)
CCN(c1ccccc1)S(=O)(=O)c1ccc(OCC(=O)Nc2cc(C)on2)cc1	none
Cc1cc2ncn(-c3ncnc4sc(C)c(C)c34)c2cc1C	none (no result: Cav32 inh)
O=C(CNC(=O)c1cccs1)NCC(=O)OCc1ccc(Cl)cc1	PostGolgi ctrl 32
COC(=O)CSc1cnc2ccccc2n1	PostGolgi ctrl 32
O=C1C2C3C=CC(C3)C2C(=O)N1CNc1ccccc1 (configuration not stated)	none (no result: Cav32 inh)
CS(=O)(=O)N(CC(=O)NCc1ccco1)c1ccc(Cl)c(C(F)(F)F)c1	none
O=C(Cn1c(=O)n(Cc2ccco2)c(=O)c2c3c(sc21)CCCCC3)Nc1ccccc1	Cav32 inh -4.52
O=S(=O)(NC1CCCC1)c1ccc(S(=O)(=O)N2CCN(c3ccccc3)CC2)cc1	none
Cc1ccc(C(=O)Nc2ccccc2C(=O)N2CC3(C)CC2CC(C)(C)C3)cc1 (configuration not stated)	Cav32 inh -5.93, PostGolgi ctrl 41.1
COc1ccc(C(=O)c2c(C(F)(F)F)oc3c2C(=O)c2ccccc2C3=O)cc1	PostGolgi ctrl 46, PostGolgi yeast 84
O=C(Cn1c(NCCO)nc2ccccc21)c1ccco1	none
CC(C)c1nc2oc3c(NCC4CCCO4)ncnc3c2c2c1COC(C)(C)C2 (configuration not stated)	PostGolgi ctrl 35 (no result: Cav32 inh)
COc1ccc(-n2c(Cc3cccs3)nnc2SCC(=O)Nc2ccc3c(c2)OCCO3)cc1	Cav32 inh -6.8
CC(C)c1noc2ncc(C(=O)c3cc(Cl)cc(Cl)c3O)cc12	Cav32 inh -6.5
c1ccc(-c2ccccc2-c2nc(-c3ccncc3)no2)cc1	PostGolgi ctrl 56.1
O=C1NC(=Nc2cccc(Cl)c2)SC1Cc1cccc(Cl)c1Cl (configuration not stated)	PostGolgi ctrl 48
Cc1ccc(NC(=O)CSc2nnc(Cc3cccn3C)n2-c2ccc(F)cc2)cc1	Cav32 inh -3.9 (no result: Pyk2 oligo antag)
COC(=O)C(NC(=O)c1ccc(C)cc1)(Nc1cccc(C)n1)C(F)(F)F (configuration not stated)	Cav32 inh -4.62 (no result: PostGolgi ctrl, PostGolgi yeast)
Fc1ccc(C(c2nnnn2Cc2cccs2)N2CCN(c3ccccc3)CC2)cc1 (configuration not stated)	Pyk2 oligo antag -3.5, Cav32 inh -5.8 (no result: PostGolgi ctrl, PostGolgi yeast)
CCOc1ccccc1C(=O)N1c2ccccc2Sc2ccccc21	Cav32 inh -5.57, PostGolgi ctrl 41.8
CCCNCc1cc(OC)c(OCCC)cc1Cl	none (no result: PostGolgi ctrl, PostGolgi yeast)
O=C(OCc1ccccc1)N1CCOCCOCCN(C(=O)OCc2ccccc2)CCOCCOCC1	none
CCCc1cc(=O)[nH]c(SCc2nc3ccccc3s2)n1	none
CC(C)CN1C(=S)SC(C)(C)C1n1oc(=O)n(-c2ccc(Cl)cc2)c1=O (configuration not stated)	Cav32 inh -4.07
C=CCOc1ccccc1CN1CCSCC1	none
CC1=C(C/C=C(\C)CCC[C@H](C)CCC[C@H](C)CCCC(C)C)C(=O)c2ccccc2C1=O	none (no result: Pyk2 oligo antag, PostGolgi ctrl, PostGolgi yeast)
Cc1ccc(Cn2cccc(NC(=O)NC3CCCCC3)c2=O)cc1	none
Cc1ccc(NC(=O)/C(=C\c2ccccc2)NC(=O)/C=C/c2ccccc2)cc1	Cav32 inh -4.9
CCc1ccccc1NC(=O)CSc1nnc(Cn2nnc3ccccc32)n1C	none (no result: PostGolgi ctrl, PostGolgi yeast)
O=C(NCCn1cc(SCc2ccc(F)cc2)c2ccccc21)c1ccccc1F	Cav32 inh -4.66 (no result: Pyk2 oligo antag, PostGolgi ctrl, PostGolgi yeast)
CCN(CC)c1ccc(-c2nn3c(-c4n[nH]c5c4CCC5)nnc3s2)cc1	PostGolgi ctrl 43
Cc1c(C)[n+](=O)c(-c2ccco2)c(C)n1[O-]	PostGolgi ctrl 30.9
Cc1cc(Br)ccc1SCC(=O)OCC(=O)Nc1ncc(C(F)(F)F)cc1Cl	none (no result: Cav32 inh, PostGolgi ctrl, PostGolgi yeast)
CCC(C)NC(=O)c1c(N)n(/N=C/c2ccccn2)c2nc3ccccc3nc12 (configuration not stated)	PostGolgi ctrl 37.4
Cc1nc(NC(=O)CSc2nnnn2Cc2ccccc2)sc1C	none
CCCCc1ccc(Nc2nc(CCC)cc(=O)[nH]2)cc1	PostGolgi ctrl 52
COc1ccc(O)c(C(=O)c2cnc3onc(C)c3c2)c1	none
CN(C)S(=O)(=O)N(CC(=O)N(Cc1ccccc1)Cc1ccccc1)c1ccccc1	PostGolgi ctrl 33.9
CCOC(=O)C1CCCN(Cc2ccc(OCC)cc2)C1 (configuration not stated)	none
CCOC(=O)C1=C(CSc2nc(C)cc(C)c2C#N)OC(N)=C(C#N)C1c1cccs1 (configuration not stated)	none (no result: Pyk2 oligo antag)
COc1ccc(OCc2nnc3n2N=C(c2ccc(C)cc2)CS3)cc1	none (no result: Pyk2 oligo antag)
OC(CSc1ccccc1Cl)CN1CCN(c2ccccc2F)CC1 (configuration not stated)	none
CCC(=O)N1CCN(c2nc3ccccc3s2)CC1	none
COc1ccc(-c2cc(C(=O)N3CCN(C(c4ccccc4)c4ccccc4)CC3)no2)cc1OC	Cav32 inh -6.3
CN(C(=S)Nc1ccc(F)cc1)C1(c2ccccc2Cl)CCCCC1=O (configuration not stated)	PostGolgi ctrl 36
COc1ccc(C(c2nnnn2CCc2ccccc2)N2CCN(C3CCCC3)CC2)cc1OC (configuration not stated)	none
COc1cccc(NC(=O)C(=O)N/N=C/c2cc(C)n(-c3ccc(Cl)c(Cl)c3)c2C)c1	Cav32 inh -5.6
CS(=O)(=O)N(CC(=O)Nc1ccccc1Sc1ccccc1)c1cccc(Br)c1	PostGolgi ctrl 41
CCn1c2ccccc2c2nnc(SCC(=O)NC(CC(C)C)C(=O)OC)nc21 (configuration not stated)	none
CC(=O)c1ccc(NC(=O)CSc2nnc(Cc3cccn3C)n2-c2ccc(F)cc2)cc1	none (no result: Pyk2 oligo antag)
O=C(O)c1nn2c(c1Br)NC(c1ccccc1)CC2C(F)(F)F (configuration not stated)	PostGolgi ctrl 32
COc1cccc(/C=N/n2c(C)nc3ccccc3c2=O)c1O	none
N#Cc1cc2c(nc1SCc1cccnc1)CCCCC2	PostGolgi ctrl 62.6, PostGolgi yeast 43.5
CCOC(=O)c1cnn(-c2nc(SC)nc3sc4c(c23)CCCC4)c1N	PostGolgi ctrl 76.3
CCSc1nnc(-c2cccs2)o1	none
OC12CCCCC1C(c1ccc3c(c1)OCO3)N(Cc1cccc(F)c1)CC2 (configuration not stated)	none
CCc1nnc(NC(=O)c2cc(-c3ccccc3)nn2-c2ccccc2)s1	none
C#CCNC(=O)C1=C[C@H](c2ccc(C(F)(F)F)cc2)C[C@H](OCCCCO)O1	none (no result: Pyk2 oligo antag, PostGolgi ctrl, PostGolgi yeast)
CC1(C)CC2(CCO1)OC(=O)CC2C(=O)NCc1ccccc1 (configuration not stated)	none
COc1ccc2cc(CN(CC3CCCO3)S(=O)(=O)c3ccccc3Cl)c(=O)[nH]c2c1 (configuration not stated)	none (no result: Cav32 inh)
Cc1cccc(NC(=O)c2nc(-c3ccccc3)n(-c3ccccc3)n2)c1C	Cav32 inh -6.63
COc1ccc(C2=Nn3c(nnc3-c3ccco3)SC2)cc1	PostGolgi ctrl 45.0
